Source: PubChem BioAssay AID1531 (NMMLSC, 2009)
In all, about 290,000 compounds went through this assay and about 3,300 (1.1%) were called active. No stated cut-off is given here; in the data, active means binding response below about 67% or above about 130%; inconclusive means no clear call, values can overlap the other calls; inactive means in between. For the sample, actives were picked, then their nearest neighbours and some compounds at random.

target: Mitogen-activated protein kinase kinase kinase 2 (Homo sapiens) (UniProt Q9Y2U5); experiment: modulators of MEK5 binding to wildtype MEKK2, primary screen, biochemical, multiplex bead flow cytometry, Alexa488-MEK5 (AID 1531); conditions: Alexa488-MEK5 binding to MEKK2 WT, at 10 µM, actives lie on both sides

Binding response (% of control), inactive:
O=C1CCN(Cc2ccccc2)CCN1[C@H](CSc1ccccc1)c1ccccc1 90%
CCOC(=O)N1CCC(NC(=O)CCc2ccccc2)CC1 107%
COc1ccc(Nc2ncnc3sc(C)cc23)cc1 105%
O=C(NC(=S)NC1CCCCC1)c1ccc(Cl)cc1 103%
CCCCN(CCCC)CCCNC(=O)CN1C(=O)COc2ccc(S(=O)(=O)N3CCC(C)CC3)cc21 96%
CC(C(=O)c1ccc(-c2ccccc2)cc1)[n+]1cccc(Br)c1 (stereo not given) 123%
COc1ccc(-c2csc3ncnc(N4CCN(S(=O)(=O)c5ccccc5C#N)CC4)c23)cc1 107%
COc1ccc(CNc2nc3c(c(=O)[nH]c(=O)n3C)n2Cc2ccccc2)cc1 109%
COCCNC(=O)CN(Cc1ccco1)C(=O)CCC(=O)Nc1nccs1 103%
COCC1CCN(C(=O)CCc2nnc(C3(c4ccc(Cl)cc4)CCC3)o2)C1 (stereo not given) 103%
O=C(CC1NCCNC1=O)Nc1cc(Cl)cc(Cl)c1 (stereo not given) 108%
C[n+]1cc(-c2ccccc2)oc1-c1ccccc1 100%
COc1ccc(CNC(=O)C2CCN(S(=O)(=O)c3ccc(SC)cc3)CC2)cc1 105%
O=C(NCCc1ccc(Cl)cc1)C1CC(=O)N(C2CCCCC2)C1 (stereo not given) 98%
CCOC(=O)C1(CCOc2ccccc2)CCN(Cc2cc(OC)c(O)cc2Cl)CC1 126%
COCCNc1cc(-c2ccccc2)nc2cc(-c3cccc(F)c3)nn12 118%
O=C(Cn1cnc([N+](=O)[O-])n1)NCCc1ccccc1 100%
O=C(CCN1CCc2ccccc2C(O)(c2ccccc2)C1)c1ccc2c(c1)OCCO2 (stereo not given) 103%
Cc1cccc(C)c1OCC(O)CN1CCCCC1 (stereo not given) 94%
CCOc1cc(C2C(C(=O)c3ccco3)=C(O)C(=O)N2Cc2ccccc2)ccc1O (stereo not given) 93%
Cc1nc2sccn2c(=O)c1S(=O)(=O)NCCc1ccccc1 99%
Cc1ccc(NC(=O)C/C(N)=N/O)cc1Cl 100%
CCCCN(CCCC)CCNC(=O)CN1C(=O)COc2ccc(S(=O)(=O)N3CCOCC3)cc21 103%
Cc1ccc(-c2nc(-c3ccncc3)no2)c(C)c1 104%
O=C(Nc1nnc(C2CC2)s1)c1cc(Cl)sc1Cl 102%
COc1ccc(N2CCN(C(=O)C3CCN(C(=O)c4ccccc4Cl)CC3)CC2)cc1 97%
Cc1c(C(=O)NC2CCCCC2)oc2ccccc12 108%
COc1cc2c(cc1OC)C(c1ccc(C)o1)CC(=O)N2 (stereo not given) 98%
CCCCNC(=O)CCn1c(=S)[nH]c2cc3c(cc2c1=O)OCO3 99%
CCC(C(=O)OCCN(CC)CC)c1ccccc1 (stereo not given) 101%
Clc1cccc(N=C2NN=C(c3ccc4c(c3)OCCO4)CS2)c1 97%
O=C(NCC1CCN(Cc2ccccc2Cl)CC1)Nc1cccc(Cl)c1 110%
CC1(C)CC[C@]2(C(=O)O)CC[C@]3(C)C(=CCC4[C@@]5(C)CC[C@H](O)C(C)(C)C5[C@H](O)C[C@]43C)[C@@H]2C1 (stereo not given in full) 100%
CC1CCC(NC(=O)c2ccc(N3CCCC3=O)cc2)CC1 (stereo not given) 105%
Cc1c(CCOC(=O)c2cc([N+](=O)[O-])ccc2Cl)sc[n+]1CCCCS(=O)(=O)[O-] 97%
O=C(CSc1ccc(-c2ccccn2)nn1)Nc1ccccc1 110%
CN(C)c1nc(Nc2ccc(Cl)c(Cl)c2)nc(N(C)C)n1 98%
Cc1ccc(C)c(NS(=O)(=O)c2c(C)[nH]c(C)c2C(=O)N2CCCCC2)c1 103%
COc1ccc(CNC(=O)c2nnn(CC(=O)Nc3cc(C)cc(C)c3)c2N)cc1 101%
COc1ccc(CN2CC[C@H]3C=CC[C@@H](C(=O)N4CCOCC4)[C@H]3C2=O)cc1OC 99%
CC(C)(C)C(=O)c1cnc(Nc2ccccc2)s1 100%
COc1ccc(C(C)NC(=S)NC2CCCCC2)cc1OC (stereo not given) 101%
NC(N)=N/N=C/c1ccc(Cl)c([N+](=O)[O-])c1 109%
CCOc1ccc(NC(=O)NNC(=O)c2ccc(Cl)cc2Cl)cc1 96%
CCn1c(NCCc2ccc(OC)c(OC)c2)nc2c1c(=O)n(C)c(=O)n2C 102%
COC(=O)CCCC1=CC2=CC(=O)C(C)(OC(=O)c3cccs3)C(=O)C2=CN1c1cccc(C#N)c1 (stereo not given) 96%
Cc1cc(C)cc(N(CC(=O)NC2CCCC2)C(=O)CCC(=O)Nc2cc(C)on2)c1 96%
COc1ccc(C2NC(=O)C(=O)/C2=C(\O)c2ccc(Cl)cc2)cc1OC (stereo not given) 109%
COc1ccc(CC(=O)Nc2cc(S(=O)(=O)N3CCCCC3)ccc2N2CCN(C)CC2)cc1 103%
COc1ccccc1CCNS(=O)(=O)c1cc2c3c(c1)C(C)C(=O)N3CCC2 (stereo not given) 85%
CCOc1cc2ccccc2cc1C(=O)Nc1ccccn1 108%
CC(=O)N(CCCN(C)C)c1nc2ccc(C)cc2s1 104%
CC(Sc1nnc(CNC(=O)c2ccccc2F)n1C)C(=O)Nc1nccs1 (stereo not given) 101%
Cc1cc(C)cc(OCC(=O)NCc2cc(C)nc3ccccc23)c1 103%
COc1ccc(Nc2ncc(F)c(N3CCOCC3)n2)cc1 78%
O=C1N[C@H](Cc2ccccc2)C(=O)N[C@H]1Cc1cn(S(=O)(=O)c2ccccc2)c2ccccc12 102%
COC(C[C@@H](O)C[C@@H](O)[C@H](C)OCc1ccccc1)OC 97%
Cc1ccc2c(c1)C1CN(C)CCC1N2C(=S)Nc1ccc(OC(F)F)cc1 (stereo not given) 118%
O=C1c2ccccc2S(=O)(=O)c2cc(N3CCN(c4ccccn4)CC3)ccc21 97%
O=C(N/N=C/c1cccc(O)c1)c1cc2c(ccc3ccccc32)o1 97%
O=S(=O)(NCC1CC1)c1ccc(F)c(Cl)c1 97%
CC(=O)N1c2ccc(S(=O)(=O)N3CCCC(C(=O)Nc4cccc(F)c4)C3)cc2CC1C (stereo not given) 106%
CCN1C(=S)N[C@@H](CCc2ccccc2)[C@H](C(=O)OC)[C@H]1C 98%
O=C(CN1CCN(c2ccccn2)CC1)NC1CCCCC1 104%
Cc1ccc(CN(C)CC(=O)Nc2cccc([N+](=O)[O-])c2)o1 83%
COc1ccc(C(=O)NC(=S)N2CCNC(=O)C2CC(=O)OC(C)C)cc1 (stereo not given) 107%

Binding response (% of control), active:
CN=c1scc(-c2cc(OC)ccc2OC)n1/N=C/c1c(C)[nH]c2ccccc12 10%
Cc1cccc(-c2ncc(CN3CCC(CO)(CCCc4ccccc4)CC3)cn2)c1 163%
Cc1cc(C)c2nc(N(CCN(C)C)C(=O)/C=C/c3cccs3)sc2c1 165%
CN(CC(=O)Nc1cccc(F)c1)CC(=O)Nc1cccc([N+](=O)[O-])c1 691%
COc1cccc(CN(C)CC(O)COC(c2ccccc2)c2ccccc2C)c1 (stereo not given) 150%
CCCn1c(=N)n(CC(=O)c2ccc(Cl)c(Cl)c2)c2ccccc21 139%
CN1CCN(CCCNC(=O)c2ccc(/C=C3\Oc4ccccc4N(Cc4ccc(Cl)cc4)C3=O)cc2)CC1 171%
O=C(Nc1ccc2c(c1)OCO2)c1sc2cc(Cl)ccc2c1Cl 19%
COCCNC(=S)N/N=C/c1c(C)[nH]c2ccccc12 24%
CCOc1ccc(S(=O)(=O)N(CC(=O)O)c2ccccc2)cc1 6% [inhibitor]
CCOC(=O)c1cc2occc2n1CC(=O)N1CCN(C(=O)c2ccco2)CC1 -8% [inhibitor]
O=C1NCC(=O)N(Cc2ccccc2)/C1=C/c1ccccc1 -4% [inhibitor]
c1ccc2c(c1)C(=NC1CCCCC1)NC2=NC1CCCCC1 145%
Cn1ccc(=Nc2ccc(NC(=O)c3ccc(N=c4ccn(C)c5ccc([N+](=O)[O-])cc45)cc3)cc2)cc1 146%
NC(N)=Nc1nc(-c2ccccc2)c2cc(Cl)ccc2n1 150%
Cc1cccc(CN2CCC(CNC(=O)Nc3ccc(F)c(Cl)c3)CC2)c1 139%
COc1cccc(CNCCc2c[nH]c3ccccc23)c1OCc1ccccc1F 159%
Cc1nc(N=C(N)N)nc2c(C)cccc12 145%
CN(Cc1ccccc1)CC(O)COc1ccc(CNCc2cc3ccccc3s2)cc1 (stereo not given) 138%
